# Screens from PubChem BioAssay.
# Vif imaging: inhibitors of HIV Vif; HEK293T cells, Vif self-association by quenched fluorescence, imaging, 24 h; 340,000 tested, 0.35% active; inhibition, % at 7.49 µM; in the data active = inhibition above about 50%, passing the limit was not always enough; inconclusive = no clear call, values can overlap the other calls; inactive = below about 31%
# Glyco luc inh: N-linked glycosylation inhibition | 360,000 tested, 0.23% active | reporter increase, % at 12.5 µM | AID 588692 | D54 ERlucT glycosylation luciferase reporter, 24 h; percent of 100 nM tunicamycin response;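 active = mean luciferase reporter signal, scaled so untreated is 0 and the glycosylation-blocking control 100, at or above a set limit in every replicate; inconclusive = mean reaches the limit but not every replicate does; inactive = mean below the limit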;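 also: luciferase carries N-glycosylation sites so blocking glycosylation raises the light; 0% = median of neutral control wells and 100% = median of 100 nM tunicamycin wells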
# MITF TRPM1 HTS: activators of MITF-driven TRPM1 promoter activity in SK-MEL-5 cells; SK-MEL-5 TRPM1-promoter luciferase, 24 h; % of positive control, neutral wells = 0; activation, % at 12.5 µM; 300,000 tested, 0.75% active;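 active = mean activation of at least 80% with every replicate also reaching 80%; inconclusive = mean reaches 80% but some replicate falls short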;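 also: 0% = neutral control wells and 100% = parthenolide positive control wells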
# esBAF inh: SWI/SNF esBAF complex inhibition. mouse ES cells, Bmi1-luciferase knock-in reporter, 24 h; 100% = twice the neutral-well signal. reporter increase, % at 12.5 µM. 350,000 tested, 2% active; in the data active = activation above about 40%; inconclusive = no clear call, values can overlap the other calls;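 also: 0% = median of the plate's neutral control wells and 100% = double that signal; a rise in the Bmi1 reporter signal indicates esBAF inhibition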
# Wnt bcat act: activators of Wnt/beta-catenin signaling | Wnt/beta-catenin reporter cell assay, activator, plate reader | activation, % at 9.35 µM | 300,000 tested, 1.2% active; in the data active = activation above about 30%, passing the limit was not always enough; inconclusive = no clear call, values can overlap the other calls;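 also: 0% = neutral control wells and 100% = positive control wells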
# PfHsp90 set2: reduces growth (ATP signal) of yeast expressing P. falciparum Hsp90; S. cerevisiae expressing PfHsp90, BacTiter-Glo ATP, 48 h; yeast lacking PDR1 and PDR3 efflux regulators; inhibition, % at 9.4 µM; 310,000 tested, 0.32% active; AID 504621;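 active = every replicate shows inhibition above about 80%, whatever the replicate mean, limit read from the data; inconclusive = mean inhibition reaches the set limit but some replicate falls short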;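 also: 0% = DMSO neutral controls and 100% = 20 µM radicicol positive controls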
# An asterisk follows results filed as active; ? = inconclusive; . = no result given. Hits are enriched below; roughly 3% of the tested compounds scored in any of these assays.
SMILES,Vif imaging,Glyco luc inh,MITF TRPM1 HTS,esBAF inh,Wnt bcat act,PfHsp90 set2
O=C(c1cc(-c2ccncc2)nc2ccccc12)N1CCN(Cc2ccccc2)CC1,51*,2,11,12,-6,.
O=C1NC(=S)SC1=Cc1cccs1,-4,1,0,1,-3,.
CCCCCOc1ccc(CSc2n[nH]c(C)n2)cc1,-8,-2,75,.,11,13
COc1cc2c(cc1OC)CN(c1ncccc1[N+](=O)[O-])CC2,-15,0,93*,?,22,-10
COc1cc(OC)cc(C(=O)Nc2ccc3c(c2)OCCO3)c1,-3,-3,.,42*,14,20
COc1ccccc1C1CC(c2cccs2)=NN1C(=O)CCC(=O)O (stereo not drawn),-2,4,-15,4,-2,-31
CC1COCC(C)N1C1=C(Cl)C(=O)c2ccccc2C1=O (stereo not drawn),-6,34*,-96,-10,-4,-22
O=C1OCC2=C1C(c1ccccc1)CC(=O)N2c1ccc(F)cc1 (stereo not drawn),-4,0,-2,.,0,.
Cc1onc(-c2ccccc2)c1C(=O)Nc1nc(-c2cc(F)ccc2F)cs1,5,7,?,30,-2,5
CCOc1ccc(S(=O)(=O)NCc2cccnc2)cc1NC(=O)c1ccccc1,24,4,8,11,-1,-18
COc1cc(C(=O)NC(=S)Nc2ccc3c(c2)C(=O)N(C)C3=O)cc(OC)c1OC,1,4,25,.,0,2
c1ccc2c(c1)oc1c(N3CCOCC3)ncnc12,-4,-1,6,.,.,4
O=C1CCn2nc(-c3ccc(Cl)cc3)cc2N1,-6,0,28,48*,-4,8
CCN(CC)CCNc1ccc(CO)c2oc3cc(Cl)ccc3c(=O)c12,.,35*,.,22,-1,.
Cc1ccc2c(c1)sc1nc(=O)n(-c3cccc(Cl)c3)c(=O)n12,-3,-2,103*,69*,.,12
COc1ccc(Cl)cc1-c1nc(SCC(=O)NC(C)C)n[nH]1,-8,2,7,-10,-1,-13
O=C(CCCCn1ccc(=O)[nH]c1=O)Nc1ccc(O)c(C(=O)O)c1,78*,4,2,-5,-6,-4
N#C/C(=C/c1ccc(N2CCCCCC2)o1)c1ccc(Cl)cc1,10,17,17,1,.,104*
O=C1CCC([N+](=O)[O-])C(c2ccc(F)c(Br)c2)N1 (stereo not drawn),-4,2,-10,2,0,27
O=C(c1cccn(Cc2cccc(Cl)c2)c1=O)N1CCOCC1,0,3,.,6,-5,.
C=CCc1ccc(OCCn2nnc3ccccc32)c(OC)c1,-15,1,.,7,14,3
Cc1cc(-c2onc(C)c2C(N)=O)no1,8,0,-10,0,38*,-9
COc1ccc(C(O)c2ncc(-c3cccc(OC)c3)[nH]2)cc1 (stereo not drawn),.,0,.,4,-1,.
CS(=O)(=O)N(CC(=O)N1CCN(Cc2ccc3c(c2)OCO3)CC1)C1CCCCC1,-7,2,-5,.,-1,4
Cc1ccc(C)c(S(=O)(=O)N(C(=O)c2ccncc2)c2ccc(OC(=O)c3ccncc3)cc2)c1,6,1,3,.,48*,-71
SMILES,Vif imaging,Glyco luc inh,MITF TRPM1 HTS,esBAF inh,Wnt bcat act,PfHsp90 set2
Cc1ccc(-c2nc(-c3ccncc3)no2)cc1C,-2,-14,.,-14,39*,-17
CC(C#Cc1ccc2c(c1)COc1c3ccccc3nn1-2)OC(C)(C)C (stereo not drawn),.,-3,95*,104*,15,-16
O=C(CN1C(=O)NC2(CCCCCC2)C1=O)c1ccc2c(c1)OCCO2,2,-4,.,37,67*,-25
CCN(CC)CCNC(=O)C1(O)c2cc(Br)ccc2NC(=O)N1c1ccc(Cl)cc1 (stereo not drawn),-10,1,.,3,-2,-6
O=C(Nc1ccc2c(c1)OCO2)c1ccc(CO)cc1,-3,-7,35,38,48*,7
CC(NNC(=S)N1CCN(c2ccccn2)CC1)c1nccc2ccccc12 (stereo not drawn),2,-10,-85,.,-4,121*
Cc1ccc(NC(=O)CCc2c(C)nn(-c3ccc(N4CCCCC4)nn3)c2C)cc1,-3,-3,31,38,13,-3
CC(C)NC(=O)N1[C@H](CO)[C@@H]2c3ccccc3NC[C@@H]21,.,.,.,-9,.,.
COc1cc(Cl)ccc1OCc1cc(C(=O)N(C)C2CCOC2)no1 (stereo not drawn),-2,-1,66,55*,1,-19
